Compound activity (PubChem)
Kir21 inh: inhibitors of mouse Kir2.1 inward-rectifier potassium channel | B-score at 10 µM | 310,000 compounds, 0.85% hits | AID 1672 | HEK293-Kir2.1, FluxOR thallium flux fluorescence; hits give low values;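 active = fluorescence ratio B-score at or below minus 3 SD of library scores, with starting-brightness B-score within 2 SD, cut at about -4.2 in these data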;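 also: channel flux triggered by added potassium and thallium sulfate stimulus; B-score of peak minus minimum fluorescence over baseline after thallium stimulus; more negative B-score means stronger Kir2.1 block with less thallium influx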
GPR7 antag: antagonists of human GPR7 (neuropeptides B/W receptor 1). P48145. GPR7-expressing cells, fluorescence antagonist assay. inhibition, % at 4.4 µM. 290,000 compounds, 1.1% hits. AID 1861; in the data active = inhibition above about 16%, passing the limit was not always enough;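 also: cells stimulated with the agonist NPW; 0% = agonist with vehicle and 100% = vehicle without agonist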
Target sequence (P48145 whole entry, looked up): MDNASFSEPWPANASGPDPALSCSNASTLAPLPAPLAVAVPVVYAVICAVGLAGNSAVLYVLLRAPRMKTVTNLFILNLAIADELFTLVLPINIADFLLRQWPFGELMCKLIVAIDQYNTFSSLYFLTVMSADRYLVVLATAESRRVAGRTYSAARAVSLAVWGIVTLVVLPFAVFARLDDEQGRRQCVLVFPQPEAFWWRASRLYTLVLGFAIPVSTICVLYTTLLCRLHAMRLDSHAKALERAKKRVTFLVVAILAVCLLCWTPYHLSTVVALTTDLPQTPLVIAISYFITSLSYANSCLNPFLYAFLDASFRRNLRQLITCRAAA
ANO1 block: inhibitors of mouse TMEM16A calcium-activated chloride channel. normalized B-score (activity score, 25-100; higher = stronger inhibition) at 10 µM. HEK293 TMEM16A/YFP iodide influx fluorescence, ionomycin. 310,000 compounds, 1.2% hits. AID 588511;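 active = ratio plate-corrected score three or more library SD toward inhibition, starting fluorescence score within five deviations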;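 also: score derived from kinetic fluorescence span divided by baseline fluorescence per well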
ANO1 activ: activates or potentiates the mouse TMEM16A chloride channel. B-score at 10 µM. HEK293 TMEM16A/YFP-H148Q/I152L, iodide quench fluorescence; hits give low values. 340,000 compounds, 0.3% hits;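 active = fluorescence-ratio B-score plate-corrected deviation score at least 3 library SD below zero, with starting fluorescence score within 5 deviations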;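 also: channel opened by trigger with iodide after compound preincubation; score built on the fluorescence ratio of max minus min over baseline; more negative score means more quench and so TMEM16A activation or potentiation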
CHT allo act: human CHT allosteric activation. 310,000 compounds, 0.49% hits. B-score at 10 µM. CHT-expressing cells, membrane potential dye, choline EC20; hits give high values; LV-AA mutant CHT in HEK293 cells;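 active = initial fluorescence not abnormally high and integrated response B-score, plate-corrected, over 3 SD above library mean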
CHT inh: inhibits the human high affinity choline transporter; CHT-expressing cells, membrane potential dye, choline response; hits give low values; B-score at 10 µM; 310,000 compounds, 0.86% hits; AID 488975;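 active = B-score over 3 SD under the library average, and starting fluorescence ratio not unusually high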;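 also: choline stimulus applied at its EC90 after an EC20 pre-addition; B-score computed on integrated fluorescence ratio after choline addition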
Starred values were filed as active, the others as inactive; i = inactive; . = no result given. Compounds with a hit are over-represented: about 3.7% of the library has one in this group of screens.

SMILES | Kir21 inh | GPR7 antag | ANO1 block | ANO1 activ | CHT allo act | CHT inh
CC[C@]1(C(=O)OC)[C@H]2C(=O)N(C)C(=O)[C@H]2[C@H]2CN=C(SCC3CC3)N21 | . | . | . | i | . | .
CC(C)(C)CC(C)(C)c1ccc(OCCOCC[N+](C)(C)Cc2ccccc2)cc1 | . | . | 25* | i | i | i
Cc1ccc(S(=O)(=O)Nc2nc3ccccc3nc2NCc2ccco2)cc1 | -1.5 | -11 | i | i | i | i
O=C(c1n[nH]c2ccccc12)N1CCN(S(=O)(=O)c2ccc(Cl)cc2)CC1 | . | . | . | i | . | .
COc1ccc(C)cc1NS(=O)(=O)c1ccc2c(c1)N(C)CCO2 | -5.6* | -2 | i | i | i | i
O=C(NC(C(=O)N/N=C/c1cccnc1)c1n[nH]c(=O)c2ccccc12)c1ccccc1 (stereo not drawn) | -2.1 | 0 | i | -6.4* | i | i
COc1ccc(NC(=O)c2cc(S(=O)(=O)N3CCCCC3)c[nH]2)cc1Cl | -0.03 | -4 | i | i | i | i
Cc1ccc(CNC(=O)c2ccc(CNc3c(N4CCCC4)c(=O)c3=O)cc2)cc1 | 1.7 | -5 | i | i | i | i
C[C@H]1[C@H](C)CC[C@]2(C(=O)O)CC[C@]3(C)C(=CC[C@@H]4[C@@]5(C)C[C@@H](O)[C@H](O)C(C)(C)[C@@H]5CC[C@]43C)[C@H]12 | 1.3 | -6 | i | -9.7* | i | i
Cc1ccc(CNCC(O)(c2ccc(F)cc2)c2ccc(F)cc2)cc1 | -4.1 | 10 | i | i | i | i
O=C(OCc1ccccc1)N(CCCCN(CCCNCc1ccccc1)C(=O)OCc1ccccc1)CCCNCc1ccccc1 | . | . | . | -5.4* | . | .
COc1ccc(C(=O)N2CCN(c3ccc(C)cc3)CC2)cc1OC | -0.05 | 16* | i | i | i | i
Cc1noc(C)c1COC(=O)C1(c2cccc(F)c2)CCCC1 | -4.3* | -5 | i | i | i | i
NS(=O)(=O)c1ccc(N/N=C/c2ccc(C(=O)O)cc2)c([N+](=O)[O-])c1 | 0.98 | -13 | i | i | i | i
Cc1cc(C)c2nc(SC3CCOC3=O)cc(C)c2c1 (stereo not drawn) | 0.97 | -8 | i | i | i | i
N#Cc1ccc(OC(=O)C2CCN(C3=NS(=O)(=O)c4ccccc43)CC2)cc1 | . | . | . | i | . | .
COc1ccccc1C(=O)Nc1ccc2c(c1)nc(CN1CCCCC1)n2C | 0.31 | 2 | i | i | i | i
COc1ccc(C(=O)NNC2=NC(C)(C)Cc3ccccc32)cc1 | -0.77 | 9 | i | i | i | i
CCOc1ccc(NS(=O)(=O)c2ccc(OC)c(C)c2)cc1 | -7.5* | 3 | i | i | i | i
COC(=O)C(Cc1csc2ccc(Cl)cc12)NC(=O)c1ccc(Cl)cc1 (stereo not drawn) | -0.6 | -6 | i | i | i | i
COc1ccc(/C=N\Nc2ncc(F)c(N3CCOCC3)n2)cc1OC | 0.6 | -12 | i | i | i | i
N/C(Cc1ccc(Cl)c(Cl)c1)=N\OC(=O)c1cccs1 | 0.58 | 20* | i | i | i | i
Cc1cc(-c2nnc(CCC(=O)NCc3ccc(OC(F)(F)F)cc3)o2)no1 | 1.2 | -20 | i | i | i | i
CCN(C(=O)CSc1ncnc2sc(C)c(C)c12)C1CCS(=O)(=O)C1 (stereo not drawn) | -0.87 | -1 | i | -40* | i | i
CN(C(=O)C(Cl)Cl)C1CC2C=CC1C2 (stereo not drawn) | 0.04 | -3 | i | i | i | i
SMILES | Kir21 inh | GPR7 antag | ANO1 block | ANO1 activ | CHT allo act | CHT inh
Cc1cccc(-c2nnc(SCc3ccc(C#N)cc3)n2Cc2ccco2)c1 | -5.3* | 21 | i | i | i | i
Cc1cccc(CN2CCCC(C(=O)Nc3ccccc3Oc3cccnc3)C2)c1 (stereo not drawn) | -5.5* | 10 | i | i | i | i
OC(CNC1CCCc2ccccc21)COc1c(Cl)cccc1Cl (stereo not drawn) | -8.9* | 3 | i | i | i | i
O=C(Nc1ccc(S(=O)(=O)N2CCOCC2)cc1)c1ccc(Cl)cc1 | -1.7 | . | i | i | i | i
CCOc1cc(C2C3=C(CC(C)(C)CC3=O)N(CCOC)C3=C2C(=O)CC(C)(C)C3)ccc1O | -0.53 | -7 | i | i | i | i
COc1ccc(CCNC(=O)C2CC2)cc1OC | 0.03 | -14 | i | i | i | i
CC(C)OC(=O)CSc1nc2ccccc2s1 | . | -11 | i | i | i | i
CCCC(/C=C/c1ccc(OC(C)=O)cc1)=C1/c2ccccc2C(=O)N1c1ccccc1 | . | . | . | i | . | .
CSc1nc2nc(C)c(C/C=C/c3ccccc3)c(=O)n2[nH]1 | -0.06 | -18 | i | i | i | i
CCOc1ccc(CCNC(=O)COC(=O)c2cc(OC)c(OC)cc2[N+](=O)[O-])cc1OCC | -1.7 | . | i | i | i | i
Cc1ccc(C(C[N+](=O)[O-])c2c(C)[nH]n(-c3ccccc3)c2=O)cc1 (stereo not drawn) | -12* | -7 | i | i | i | i
O=C(c1nnsc1S(=O)(=O)c1ccc(Cl)cc1)N1CCOCC1 | -1.7 | 12 | . | i | . | .
C=CCn1c(COc2cccc3cccnc23)nnc1SCC(=O)O | 0.76 | 9 | i | -10* | i | i
Cc1nn(C(C)C(=O)Nc2sc3c(c2C#N)CCCC3)c(C)c1[N+](=O)[O-] (stereo not drawn) | 0.42 | -6 | 100* | i | i | i
O=C(CN1CCN(Cc2ccc3c(c2)OCO3)CC1)NCC(F)(F)F | 0.03 | 5 | i | i | i | i
Cc1ccc(S(=O)(=O)N2CCC(C(=O)OCC(=O)N3CCC(C)CC3)CC2)cc1C | 1 | . | i | i | i | i
COc1ccc(N2CCN(C(=O)c3cc(N4C(=O)C5C6CCC(C6)C5C4=O)ccc3Cl)CC2)cc1 (stereo not drawn) | 1.5 | 20* | i | i | i | i
COc1ccc(OC)c(S(=O)(=O)Nc2cc(OC)c(Cl)cc2OC)c1 | -5.6* | -14 | i | i | i | i
O=S(=O)(N/N=C/c1ccc(F)cc1)c1ccccc1 | 0.04 | -14 | 25* | i | i | i
O=C1c2cc(O)c(O)cc2S(=O)(=O)C1c1ccccc1 (stereo not drawn) | -0.02 | . | i | i | i | i
COc1ccc(Br)cc1CN(C)CC(=O)Nc1cc(Cl)ccc1Cl | -5.7* | -5 | i | i | i | i
Cc1cc(C(=O)CSc2nnc(-c3ccco3)o2)c(C)n1CC1COc2ccccc2O1 (stereo not drawn) | -0.01 | 20* | . | i | . | .
CCCNC(=O)c1ccc2nc(-c3ccccc3)c(-c3ccccc3)nc2c1 | 0.07 | 16 | i | i | i | i
